# Compound activity (PubChem)
# HSP90 inh: HSP90 refolding inhibition in rabbit reticulocyte lysate; inhibition, % at 5.6 µM; AID 1789; actives 0.91% (n = 290,000); luciferase refolding luminescence, 3 h;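 active = inhibition above the screen-wide mean plus 3 SD, computed separately per campaign, cut at about 16% in these data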;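 note: 0% = DMSO wells and 100% = 60 µM geldanamycin wells; inhibitors lower the luminescence because luciferase stays unfolded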
# TWEAK Fn14 block: TWEAK-Fn14 signaling inhibition; TWEAK-stimulated Fn14 reporter cells, luciferase luminescence, 8 h; inhibition, % at 10 µM; actives 2% (n = 360,000); AID 1159606; in the data active = inhibition above about 50%
# TROY NFkB inh: blocks TROY-dependent signaling in reporter cells; inhibition, % at 10 µM; actives 0.98% (n = 360,000); Q293 LMP1-TROYcd NF-kB luciferase reporter, 4 h;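 active = compounds whose plate-normalised and pattern-corrected inhibition of the luciferase reporter signal at the single screening dose is 50% or more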
# HSF1 inh: HSF1 inhibition | NIH3T3-HGL HSE-luciferase, MG132-induced, luminescence 8 h; hits give low values | activity change, negative = inhibition, % at 7.5 µM (by protocol) | actives 0.77% (n = 300,000) | AID 2098;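 active = more than half of replicate wells show activity change below -50%, luminescence cut by over half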;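 note: luciferase reports HSF-1 transcriptional activity via heat shock element; 0% = median of DMSO wells and -100% = zero luminescence signal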
# HSF-1 act: increases HSF-1 driven luciferase reporter signal; NIH3T3-HGL HSF-1 luciferase reporter, MG132, 8 h; 100% = twice DMSO control signal; AID 504408; actives 1.7% (n = 300,000); activation, % at 9 µM;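 active = mean replicate activation of at least 50% with a set share of replicates each reaching 50%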;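 note: 0% = median of the neutral control wells and 100% = twice that signal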
# EBV LMP1 NFkB: inhibitors of Epstein-Barr LMP1-induced NF-kappaB reporter; LMP1-induced NF-kappaB luciferase reporter cells, luminescence; inhibition, % at 12.5 µM; actives 0.69% (n = 350,000); in the data active = inhibition above about 41%;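 note: 0% = neutral control wells and 100% = reference inhibitor control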
# HSP90 inh confirm: HSP90 inhibition, confirmation assay | inhibition, % at 5.9 µM | shares compounds with HSP90 inh | actives 64% (n = 2,300) | rabbit reticulocyte lysate, luciferase refolding luminescence, 3 h; in the data active = inhibition above about 18%;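 note: 0% = vehicle wells and 100% = reference inhibitor wells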
# FLuc counter: blocks native firefly luciferase in HSP90 counter-screen. inhibition, % at 5.9 µM. shares compounds with HSP90 inh. actives 48% (n = 2,300). AID 1847. purified native firefly luciferase, luminescence;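 active = inhibition above the mean inhibition of all tested sample wells plus 3 SD, cut at about 10% in these data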;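 note: 0% = DMSO with luciferase and 100% = wells lacking luciferase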
# Target sequence (P08659 whole entry, looked up): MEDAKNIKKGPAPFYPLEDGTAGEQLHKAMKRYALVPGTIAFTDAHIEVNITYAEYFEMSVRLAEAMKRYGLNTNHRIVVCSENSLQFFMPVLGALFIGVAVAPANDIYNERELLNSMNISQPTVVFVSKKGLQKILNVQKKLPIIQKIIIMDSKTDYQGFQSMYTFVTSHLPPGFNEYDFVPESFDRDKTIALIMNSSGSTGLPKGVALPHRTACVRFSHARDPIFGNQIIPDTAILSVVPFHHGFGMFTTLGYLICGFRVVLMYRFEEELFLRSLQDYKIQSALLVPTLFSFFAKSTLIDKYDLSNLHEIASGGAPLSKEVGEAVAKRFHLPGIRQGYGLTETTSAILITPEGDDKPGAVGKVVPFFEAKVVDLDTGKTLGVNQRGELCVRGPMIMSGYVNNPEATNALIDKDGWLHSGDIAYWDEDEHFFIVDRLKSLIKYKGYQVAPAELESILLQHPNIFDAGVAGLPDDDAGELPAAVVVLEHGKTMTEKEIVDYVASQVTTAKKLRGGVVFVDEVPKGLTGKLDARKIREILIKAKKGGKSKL
# * marks the source's active call; other numbers are inactive results; / = no result shown. The list is not random: actives were taken first. Their share in the collection is about 4.7%.
SMILES,HSP90 inh,TWEAK Fn14 block,TROY NFkB inh,HSF1 inh,HSF-1 act,EBV LMP1 NFkB,HSP90 inh confirm,FLuc counter
COc1ccc(N2C(=O)NC(=O)/C(=C\c3cn(C)c4ccccc34)C2=O)cc1,28*,-23,-20,-10,0,1,-1,-4
CN1C(=O)/C(=C/c2cccn2-c2ccc3ccccc3c2)C(=O)NC1=S,6,8,-2,3,25,19,/,/
Fc1cccc(-c2ccc3c(c2)CNCc2cnnn2-3)c1,/,-23,-5,/,/,/,/,/
CN(C)P1(=O)N(C)CCN1C,/,14,4,/,/,/,/,/
CC1CN=C(NC(C)c2ccccc2)S1 (stereo not drawn),17*,3,-2,-1,5,-11,-4,-8
CN(C)C(=O)Oc1ccc(-c2cn3cc(Cl)ccc3n2)cc1,33*,49,-38,16,27,6,34*,21*
CCCCCCOc1ccc(CN2CCN(CC)CC2)cc1,30*,66*,60*,/,/,13,25*,8
Cc1ccc(CN2CCCN(Cc3ccc(C)cc3)S2(=O)=O)cc1,18*,7,0,-1,1,-5,7,-1
CCOC(=O)[C@]12Cc3ccccc3[C@H]1N(C)C(=O)c1cc(OC)ccc12,/,19,12,/,/,/,/,/
COCC(C)OC(=O)c1c(N)n(Cc2ccco2)c2nc3ccccc3nc12 (stereo not drawn),2,16,-9,-4,-4,1,/,/
C[C@H]1CN([C@@H](C)CO)C(=O)CCCn2nncc2CO[C@H]1CN(C)C(=O)Oc1ccc2ccccc2c1,/,-20,4,/,/,4,/,/
CCOc1cc2c(cc1OCC)-n1cccc1C(c1ccccc1F)NC2 (stereo not drawn),-6,-8,3,4,-3,9,/,/
Cc1ccc(OCCOc2cccc(C=C3C(=O)NC(=O)NC3=O)c2)cc1,30*,27,-65,-5,4,13,45*,14*
CN(C)[C@@H]1C(=O)C(C(N)=O)=C(O)[C@@]2(O)C(=O)C3=C(O)c4c(O)cccc4[C@@](C)(O)C3C[C@@H]12 (stereo partly drawn),/,-14,5,-2,2,-2,/,/
COc1cc(C(c2c(C)[nH]n(-c3ccccc3)c2=O)c2c(C)[nH]n(-c3ccccc3)c2=O)cc(OC)c1OC,56*,-3,-28,33,55*,5,-9,-4
CCn1nc(/C=C/c2ccccc2)nc2c(=O)n(C)c(=O)nc1-2,85*,106*,83*,/,/,72*,96*,88*
O=C(NC1CCCCC1)Oc1cc2oc(=O)sc2cc1Cl,18*,12,0,2,-6,-1,2,-7
Cn1cccc1CNCCc1ccccc1,-1,/,/,-10,-1,/,/,/
CCOC(=O)C1CCN(/C=C2/C(=O)NC(=O)N(c3ccc(OCC)cc3)C2=O)CC1,24*,18,-10,/,/,-6,-2,-5
O=S(=O)(c1cccc2ccccc12)N1Cc2ccccc2-n2nncc2C1,/,13,27,/,/,9,/,/
O=C(CCS(=O)(=O)c1ccc(Br)cc1)N1CCC2(CC1)OCCO2,78*,1,-9,/,/,-13,-5,-11
Nc1cc(C(=O)Nc2ccccc2F)ccc1N1CC2CC(C1)c1cccc(=O)n1C2 (stereo not drawn),/,-2,-9,/,/,-30,/,/
